Experiment [1] can be described thus: antimalarial activity against Dd2 strain (AID 2302;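 active = growth inhibition above 50% at the single 2 µM test dose, taken to imply half-maximal potency below 2 µM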;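 note: 0% = DMSO untreated growth and 100% = chloroquine plus artemisinin killed control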). The note with it: P. falciparum Dd2 in RBCs, LDH growth readout, 72 h; at 2 µM; stronger effect = higher value.
Experiment [2] is described as follows: HepG2 cytotoxicity, primary screen, cytotoxicity control for P. falciparum antimalarial project, cell-based, ATP luminescence (AID 2303;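 active = inhibition above 50%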;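 note: 0% = DMSO wells and 100% = digitonin-killed cells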). The note with it: HepG2 viability, 24-48 h, at 10 µM, stronger effect = higher value.
The target of experiment [3] is L-lactate dehydrogenase (Plasmodium falciparum (isolate CDC / Honduras)) (UniProt Q27743). The experiment is described as follows: PfLDH activity inhibition – cell lysate, 3D7 strain, counter-screen for P. falciparum growth inhibition project (AID 2304).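 Note: 0% = vehicle and 100% = reference inhibitor.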 The note with it: P. falciparum 3D7 crude extract, LDH APAD/NBT absorbance; at 2 µM; stronger effect = higher value.
Experiment [4] is described as follows: inhibition of 3D7 malaria parasite growth – strain 3D7 (AID 2306).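 Note: 0% = DMSO wells and 100% = chloroquine plus artemisinin control wells.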 The note with it: P. falciparum 3D7 erythrocytic growth, LDH absorbance, 72 h; at 2 µM; stronger effect = higher value.
Experiment [5] has as its target Calcium-dependent protein kinase 1 (Plasmodium falciparum (isolate 3D7)) (UniProt P62344). The experiment in a line: PfCDPK1 kinase inhibitors, biochemical, TCAMS library (AID 1159585; cut-off not given, nearly all actives have IC50 up to about 0.98 µM;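 note: inhibitors leave more ATP so luminescence rises with inhibition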). The note with it: recombinant PfCDPK1, Kinase-Glo ATP depletion luminescence.
In experiment [6] the target is Plasmodium falciparum protein kinase 6 (PK6, PF3D7_1337100) (UniProt Q8IDW1). The experiment in a line: PfPK6 kinase inhibitors, biochemical, TCAMS library (AID 1159586). The note with it: recombinant PfPK6, Kinase-Glo ATP depletion luminescence.
The target of experiment [7] is Protein kinase 7 (PK7), Plasmodium falciparum 3D7 (PF3D7_0213400) (UniProt Q7YTF7). The experiment is described as follows: inhibition of Plasmodium PK7 catalytic activity – biochemical, TCAMS antimalarial set, Kinase-Glo luminescence (AID 1159587). The note with it: recombinant PfPK7, Kinase-Glo ATP depletion luminescence.
The target of experiment [8] is Calcium-dependent protein kinase 4 (Plasmodium falciparum (isolate 3D7)) (UniProt Q8IBS5). The experiment is described as follows: PfCDPK4 kinase inhibitors, biochemical, TCAMS library (AID 1159588; cut-off not given, nearly all actives have IC50 up to about 0.91 µM). The note with it: recombinant PfCDPK4, Kinase-Glo ATP depletion luminescence.

Values without a mark were called inactive. For part of these data: Potency and affinity values are given separately. Calls of active or inactive are those of the source. Unless noted, the rule behind the calls is not given here.

Chain of Calcium-dependent protein kinase 4 (Plasmodium falciparum (isolate 3D7)) (Q8IBS5 whole entry, looked up): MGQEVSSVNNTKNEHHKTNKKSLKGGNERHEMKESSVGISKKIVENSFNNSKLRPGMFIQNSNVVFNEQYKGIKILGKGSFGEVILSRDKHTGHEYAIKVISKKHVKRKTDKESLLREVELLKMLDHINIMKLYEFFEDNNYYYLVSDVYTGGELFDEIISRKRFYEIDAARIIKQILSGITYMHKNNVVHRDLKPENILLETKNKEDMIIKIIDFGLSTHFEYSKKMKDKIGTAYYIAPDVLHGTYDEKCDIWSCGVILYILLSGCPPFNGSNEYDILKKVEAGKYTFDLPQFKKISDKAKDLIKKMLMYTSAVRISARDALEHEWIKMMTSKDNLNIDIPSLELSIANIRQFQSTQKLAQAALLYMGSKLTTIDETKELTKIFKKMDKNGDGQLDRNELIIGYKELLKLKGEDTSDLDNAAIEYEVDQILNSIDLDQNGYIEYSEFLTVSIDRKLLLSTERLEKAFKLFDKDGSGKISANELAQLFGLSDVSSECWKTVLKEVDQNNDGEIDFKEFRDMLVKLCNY
Chain of Calcium-dependent protein kinase 1 (Plasmodium falciparum (isolate 3D7)) (P62344 whole entry, looked up): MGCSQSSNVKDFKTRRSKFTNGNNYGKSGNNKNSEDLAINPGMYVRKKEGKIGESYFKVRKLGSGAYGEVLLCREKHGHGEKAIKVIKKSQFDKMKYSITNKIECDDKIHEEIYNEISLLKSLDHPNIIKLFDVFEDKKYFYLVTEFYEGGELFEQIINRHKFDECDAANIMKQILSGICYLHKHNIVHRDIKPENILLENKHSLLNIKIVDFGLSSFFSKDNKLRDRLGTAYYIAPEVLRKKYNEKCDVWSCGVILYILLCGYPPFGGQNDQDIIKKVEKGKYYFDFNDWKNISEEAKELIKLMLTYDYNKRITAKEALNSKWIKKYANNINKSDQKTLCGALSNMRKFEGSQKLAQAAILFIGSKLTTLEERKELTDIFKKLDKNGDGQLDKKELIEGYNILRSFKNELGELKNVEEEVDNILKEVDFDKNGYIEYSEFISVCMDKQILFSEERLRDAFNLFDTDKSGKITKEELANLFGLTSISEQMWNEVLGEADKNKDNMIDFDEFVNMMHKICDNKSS
Chain of Protein kinase 7 (PK7), Plasmodium falciparum 3D7 (PF3D7_0213400) (Q7YTF7 1-343): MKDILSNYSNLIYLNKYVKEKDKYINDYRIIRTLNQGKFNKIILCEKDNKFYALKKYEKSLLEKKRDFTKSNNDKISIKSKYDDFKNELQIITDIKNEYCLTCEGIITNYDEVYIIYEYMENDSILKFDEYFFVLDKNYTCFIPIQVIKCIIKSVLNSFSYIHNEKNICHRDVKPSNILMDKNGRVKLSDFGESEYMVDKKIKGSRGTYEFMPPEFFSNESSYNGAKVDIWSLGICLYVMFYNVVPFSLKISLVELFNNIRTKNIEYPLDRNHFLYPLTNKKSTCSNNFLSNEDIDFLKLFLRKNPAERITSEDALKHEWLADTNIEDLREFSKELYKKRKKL
Chain of L-lactate dehydrogenase (Plasmodium falciparum (isolate CDC / Honduras)) (Q27743 whole entry, looked up): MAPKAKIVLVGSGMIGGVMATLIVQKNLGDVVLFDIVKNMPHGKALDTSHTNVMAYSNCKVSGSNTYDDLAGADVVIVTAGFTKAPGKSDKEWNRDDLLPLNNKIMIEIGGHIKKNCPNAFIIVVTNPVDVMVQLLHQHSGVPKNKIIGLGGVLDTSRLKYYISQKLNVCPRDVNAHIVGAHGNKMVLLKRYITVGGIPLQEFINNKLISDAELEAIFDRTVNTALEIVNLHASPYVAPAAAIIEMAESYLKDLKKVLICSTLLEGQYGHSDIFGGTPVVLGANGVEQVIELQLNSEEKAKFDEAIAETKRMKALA
Chain of Plasmodium falciparum protein kinase 6 (PK6, PF3D7_1337100) (Q8IDW1 1-305): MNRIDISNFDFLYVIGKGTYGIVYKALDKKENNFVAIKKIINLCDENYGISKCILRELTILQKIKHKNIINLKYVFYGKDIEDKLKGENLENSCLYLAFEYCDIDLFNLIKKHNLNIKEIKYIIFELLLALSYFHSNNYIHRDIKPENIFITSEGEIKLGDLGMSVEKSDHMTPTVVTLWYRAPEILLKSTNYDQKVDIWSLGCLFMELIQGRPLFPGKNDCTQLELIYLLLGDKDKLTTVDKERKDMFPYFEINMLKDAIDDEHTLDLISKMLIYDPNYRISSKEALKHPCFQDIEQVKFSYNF

In the case of `CC(C)C[C@H](NC(=O)OC(C)(C)C)C(=O)Nc1ccc(Cc2ccc(NC(=O)[C@H](CC(C)C)NC(=O)OC(C)(C)C)cc2)cc1`, the results for the growth inhibition in experiment [1] and in experiment [4] were 88% (active) and 94% (active), respectively. Besides, the results for the inhibition in experiment [2] and in experiment [3] were -5% and 0%, respectively. The result in experiment [5], in experiment [6], in experiment [7] and in experiment [8] was inactive.
As for `CC1CCCCN1Cc1cccc(-c2c[nH]c3nc(NC4CCCC4)ncc23)c1` (centres undefined), the growth inhibition is 14% in experiment [1] and 93% (active) in experiment [4]. Besides, the inhibition in experiment [2] is -1%; in experiment [3], -2%. Besides, the result in experiment [5], in experiment [6], in experiment [7] and in experiment [8] was inactive.
Turning to `COc1c(C2CCN(CCN3CCC(CNC(=O)c4ccc(-c5ccc(C#N)cc5)cc4)CC3)CC2)ccc2c1CCCC2`, the growth inhibition in experiment [1] and in experiment [4] was 100% (active) each time. The inhibition in experiment [2] was 96% (active); in experiment [3] it was 0%. Besides, the outcome in experiment [5], in experiment [6], in experiment [7] and in experiment [8] was inactive.
`Nc1ccnc2ccc(NC(=O)CCCCCc3ccccc3)cc12`: the growth inhibition in experiment [1] was 30%; in experiment [4], 96% (active). Further, the inhibition in experiment [2] is 47%; in experiment [3], 3%. The outcome in experiment [5], in experiment [6], in experiment [7] and in experiment [8] was inactive.
`COc1cc2nc(N3CCC(CNC(=O)c4ccc(-c5cccc(C#N)c5)cc4)CC3)nc(N)c2cc1OC`: the growth inhibition in experiment [1] and in experiment [4] was 100% (active) in each case. Further, the inhibition is 18% in experiment [2] and 6% in experiment [3]. Moreover, the result in experiment [5], in experiment [6], in experiment [7] and in experiment [8] was inactive.
Regarding `COCCn1c(Sc2ccc(C#N)c([N+](=O)[O-])c2)nnc1-c1ccc(N(C)C)cc1`, the values for the growth inhibition in experiment [1] and in experiment [4] were 66% (active) and 89% (active), respectively. Besides, the inhibition in experiment [2] is 2%; in experiment [3], -6%. Also, the result in experiment [5], in experiment [6], in experiment [7] and in experiment [8] was inactive.
As to `COc1cc2nc(NCCCN3CCCCC3)nc(NCc3ccccc3)c2cc1OC`, the figures for the growth inhibition in experiment [1] and in experiment [4] were 3% and 102% (active), respectively. In addition, the inhibition in experiment [2] is 12%; in experiment [3], 1%. Besides, the result in experiment [5], in experiment [6], in experiment [7] and in experiment [8] was inactive.
On to `CCCCCCNC(=O)C1Cc2c([nH]c3ccc(Br)cc23)C2(CCN(CCc3ccccc3)CC2)N1` (centres undefined), for which the values for the growth inhibition in experiment [1] and in experiment [4] were 94% (active) and 100% (active), respectively. Moreover, the inhibition in experiment [2] is 36%; in experiment [3] it was 0%. The result in experiment [5], in experiment [6], in experiment [7] and in experiment [8] was inactive.
For the compound `CC(C)NC(=O)c1cccc(-c2cccc(OCCN3CCSCC3c3ccccc3)c2)c1` (centres undefined), the results for the growth inhibition in experiment [1] and in experiment [4] were 45% and 89% (active), respectively. Moreover, the values for the inhibition in experiment [2] and in experiment [3] were 24% and 2%, respectively. The outcome in experiment [5], in experiment [6], in experiment [7] and in experiment [8] was inactive.
Regarding `CNC(=O)Cc1ccc(C(=O)Nc2cccc(-c3cccc(-c4nc5ccc(C(F)(F)F)cc5[nH]4)c3)c2)cc1`, the growth inhibition in experiment [1] was 37%; in experiment [4], 95% (active). Besides, the inhibition is 40% in experiment [2] and 5% in experiment [3]. The outcome in experiment [5], in experiment [6], in experiment [7] and in experiment [8] was inactive.
For the compound `COc1ccc2nccc(NN=Cc3ccc(N(C)C)cc3)c2c1`, the growth inhibition in experiment [1] is 95% (active); in experiment [4], 101% (active). Besides, the results for the inhibition in experiment [2] and in experiment [3] were 4% and -6%, respectively. Also, the outcome in experiment [5], in experiment [6], in experiment [7] and in experiment [8] was inactive.
Regarding `CN(C)CCOc1cccc(NC(=O)Nc2ccc(-c3ccccc3)cc2)c1`, the growth inhibition is 16% in experiment [1] and 90% (active) in experiment [4]. For the same compound, the inhibition in experiment [2] was 11%; in experiment [3], -1%. In addition, the result in experiment [5], in experiment [6], in experiment [7] and in experiment [8] was inactive.
As for `NCCc1cccc(-c2cnc3[nH]cc(-c4ccc(C(=O)O)cc4)c3c2)c1`, the results for the growth inhibition in experiment [1] and in experiment [4] were 98% (active) and 99% (active), respectively. The inhibition in experiment [2] is 4%; in experiment [3] it was -2%. The result in experiment [5], in experiment [6], in experiment [7] and in experiment [8] was inactive.
Regarding `C[C@@H](Oc1cc(-n2cnc3ccc(NC(=O)NC(C)(C)C)cc32)sc1C(N)=O)c1ccccc1Cl`, the growth inhibition in experiment [1] was 97% (active); in experiment [4], 95% (active). Moreover, the figures for the inhibition in experiment [2] and in experiment [3] were 28% and 1%, respectively. The result in experiment [5], in experiment [6], in experiment [7] and in experiment [8] was inactive.
As to `Cc1nc(NCCc2cnc[nH]2)cc(NCc2ccccc2)n1`, the growth inhibition in experiment [1] was 5%; in experiment [4], 100% (active). The values for the inhibition in experiment [2] and in experiment [3] were 5% and -2%, respectively. The result in experiment [5], in experiment [6], in experiment [7] and in experiment [8] was inactive.
As for `CCCCCCCc1c(C)[nH]c2cc(OC)ccc2c1=O`, the growth inhibition in experiment [1] was 98% (active); in experiment [4] it was 99% (active). The inhibition in experiment [2] is 5%; in experiment [3] it was -5%. Moreover, the outcome in experiment [5], in experiment [6], in experiment [7] and in experiment [8] was inactive.
Turning to `Cc1cnc(N2CCN(CC3CCN(C)CC3)CC2)nc1Oc1ccc(-n2ccnc2)cc1`, the growth inhibition in experiment [1] is 66% (active); in experiment [4] it was 99% (active). Besides, the inhibition was 9% in experiment [2] and -3% in experiment [3]. The result in experiment [5], in experiment [6], in experiment [7] and in experiment [8] was inactive.
Consider `CN(C)CC1c2[nH]c3ccccc3c2CCN1C(=O)Nc1ccc(Cl)c(Cl)c1` (centres undefined), for which the values for the growth inhibition in experiment [1] and in experiment [4] were 32% and 90% (active), respectively. Besides, the inhibition in experiment [2] is 99% (active); in experiment [3] it was -6%. For the same compound, the outcome in experiment [5], in experiment [6], in experiment [7] and in experiment [8] was inactive.

The values above are taken from PubChem BioAssay.
